The structures appear in SMILES notation. The whole screen tested about 11,000 compounds, of which about 310 (2.8%) were called active. The sample holds actives, similar compounds and a random draw of the others, so the mix is not that of the screen. Rule as the data show it: active = activity change below about -85%; inactive = the rest.

The assay relates to intestinal alkaline phosphatase [Mus musculus]. Briefly: mouse intestinal phosphatase enzyme activation – biochemical, luminescence, single concentration, confirmation (AID 434970). The following applies: purified mouse IAP, CDP-Star luminescence, 30 min, at 10 µM; activation factor: measured here: IAP activation factor, stronger effect = higher value; activity change, negative = activation: stronger effect = lower value.
On to `Cc1ccccc1NC(=S)NC(NC(=O)COc1ccccc1)C(Cl)(Cl)Cl` (centres undefined), for which the activation factor came to 1.73 and the activity change, negative = activation was -73% (inactive).

As to `Cc1ccc(SCCCn2cnc3ccccc3c2=O)cc1`, the activation factor came out at 0.958 and the activity change, negative = activation is 4.25% (inactive).

As for `COc1ccc(NC(=O)Nc2ccc3c(c2)C(=O)N([C@H](C)CO)C[C@H](C)[C@@H](CN(C)C(=O)Nc2ccc(OC)cc2)O3)cc1`, the activation factor is 1.6 and the activity change, negative = activation is -60% (inactive).

As for `COc1ccc(C2/C=C\CN(C(=O)OCC3c4ccccc4-c4ccccc43)CC(=O)N2Cc2cccc(F)c2)cc1` (centres undefined), the activation factor turned out to be 1.1 and the activity change, negative = activation was -10.4% (inactive).

For the compound `COc1cc(-c2nnc3sc(Cc4ccccc4)nn23)cc(OC)c1OC`, the activation factor came out at 0.942 and the activity change, negative = activation is 5.85% (inactive).

For the compound `Cc1cccc(NC(=S)NC2CCSc3ccccc32)c1` (centres undefined), the activation factor is 3.43 and the activity change, negative = activation is -242% (active).

Consider `Fc1cccc(NC(=S)NCc2ccc(Cl)cc2)c1`, for which the activation factor stood at 1.31 and the activity change, negative = activation is -30.9% (inactive).

As for `Cc1ccc(NC(=O)CCn2nc(C)cc2C)cc1`, the activation factor was 1.12 and the activity change, negative = activation is -11.6% (inactive).

Take `Cc1ccc(NC(=O)Nc2ccc3c(c2)N(C)C(=O)CS3)cc1C`: the activation factor came out at 1.92 and the activity change, negative = activation was -91.7% (inactive).

Turning to `Fc1ccccc1CNC(=S)Nc1ccc(Cl)cc1`, the activation factor was 1.38 and the activity change, negative = activation was -38.1% (inactive).

Turning to `O=C(NCc1ccccc1)NC1(C(=O)N2CCCC2)CCCCC1`, the activation factor amounted to 0.94 and the activity change, negative = activation was 6% (inactive).

Consider `O=C(Nc1cccc(Cl)c1)Nc1nc(-c2ccc(Cl)cc2)cs1`, for which the activation factor worked out at 2.1 and the activity change, negative = activation is -110% (active).

Turning to `C#CCOCCOCCOCCNc1nc(N2CCN(C(=O)CCCCCCCCCCNC(=O)[C@H]([C@@H](C)CC)n3cc(CCCCN=C(N)N)nn3)CC2)nc(N2CCN(C(=O)CCCCCCCCCCNC(=O)[C@H](CCCN=C(N)N)n3cc(C[C@@H](C)CC)nn3)CC2)n1`, the activation factor is 9.52 and the activity change, negative = activation was -852% (active).

Turning to `O=C(C[C@H]1C[C@H](C(=O)N2CCOCC2)[C@@]2(CCC3CCCC3)c3[nH]c4cc(-c5ccco5)ccc4c3CCN2C1=O)NCCc1ccccn1`, the activation factor was 1.17 and the activity change, negative = activation was -17.2% (inactive).

Regarding `Cn1c(=O)cc(SCC(=O)Nc2cccnc2)c2ccccc21`, the activation factor worked out at 0.952 and the activity change, negative = activation is 4.8% (inactive).

In the case of `COCc1ccc(CN2CCC(C(=O)Nc3cccc(-c4cccc(Cl)c4)c3)CC2)o1`, the activation factor stood at 4.36 and the activity change, negative = activation was -336% (active).

`Cc1ccc(S(=O)(=O)N2CCC(C(=O)N[C@@H](C)C(=O)NC3CCCCC3)CC2)cc1`: the activation factor was determined as 1.09 and the activity change, negative = activation was -8.65% (inactive).

On to `O=C(CN1CCCCCC1)Nc1ccccc1F`, for which the activation factor was found to be 0.954 and the activity change, negative = activation was 4.6% (inactive).

For the compound `O=C(NCC(=O)N(c1ccccc1)C(C(=O)NC1CCCCC1)c1ccncc1)c1ccco1` (centres undefined), the activation factor was found to be 1.01 and the activity change, negative = activation was -1.1% (inactive).

For the compound `CCOc1ccc2nc(NC(=O)Nc3ccccc3)sc2c1`, the activation factor worked out at 1.04 and the activity change, negative = activation is -3.8% (inactive).

In the case of `CN(C(=O)C1CCOC1)c1nnc(-c2ccncc2)s1` (centres undefined), the activation factor was found to be 0.913 and the activity change, negative = activation is 8.65% (inactive).

For `Cc1ccc(C(=O)NC(C)c2nc3ccccc3n2CC(=O)Nc2c(C)cc(C)cc2C)cc1` (centres undefined), the activation factor was 1.1 and the activity change, negative = activation is -10.2% (inactive).

`COc1ccc(C(CCN2CCOCC2)c2c(OC)cc(OC)c3c(-c4ccccc4)cc(=O)oc23)cc1` (centres undefined): the activation factor came to 1.07 and the activity change, negative = activation is -7.05% (inactive).

`Cc1cccc(NC(=O)C2=C(O)c3ccccc3N(C)S2(=O)=O)c1`: the activation factor amounted to 0.998 and the activity change, negative = activation was 0.2% (inactive).

Consider `C#CCOCCOCCOCCNc1nc(N2CCN(C(=O)CCCCCCCCCCNC(=O)[C@H]([C@@H](C)CC)n3cc(CCCCCN)nn3)CC2)nc(N2CCN(C(=O)CCCCCCCCCCNC(=O)[C@@H]([C@H](C)CC)n3cc(CCCCCN)nn3)CC2)n1`, for which the activation factor stood at 6.79 and the activity change, negative = activation was -579% (active).

In the case of `CCOc1ccccc1N1CCN(S(=O)(=O)c2ccc3c4c(cccc24)C(=O)N3)CC1`, the activation factor was found to be 0.442 and the activity change, negative = activation is 55.8% (inactive).

Take `COc1ccc(C(=O)Nc2ccc(S(=O)(=O)N3CCCCC3)cc2)cc1`: the activation factor stood at 1.11 and the activity change, negative = activation was -11% (inactive).

For `O=S(=O)(c1ccc(F)cc1)N1CCN(CC(O)COCc2cccs2)CC1` (centres undefined), the activation factor was 0.928 and the activity change, negative = activation was 7.2% (inactive).

Consider `O=C(CSc1nnc(-c2ccncc2)n1CC1CCCO1)Nc1nccs1` (centres undefined), for which the activation factor turned out to be 1.03 and the activity change, negative = activation was -2.65% (inactive).

As to `O=C(O)CCSc1nc(C(F)(F)F)cc(=O)n1-c1ccccc1`, the activation factor worked out at 1.01 and the activity change, negative = activation is -1% (inactive).

With `C[C@H](CO)N1C[C@H](C)[C@H](CN(C)Cc2ccccc2)Oc2ccc(NC(=O)Nc3ccc(F)cc3)cc2C1=O`, the activation factor worked out at 1.54 and the activity change, negative = activation is -53.5% (inactive).

Regarding `O=C(CCc1nc2ccccc2c(=O)[nH]1)NC1CCN(Cc2ccccc2)CC1`, the activation factor came out at 0.905 and the activity change, negative = activation is 9.55% (inactive).

As for `CCOC(=O)c1ccc(-n2c(C)nc3c(cnn3-c3ccc(Cl)cc3)c2=O)cc1`, the activation factor is 0.964 and the activity change, negative = activation is 3.55% (inactive).

For `CCOC(=O)CN1C(=O)/C(=C2\SC(=S)N(NC(=O)c3cccnc3)C2=O)c2ccccc21`, the activation factor worked out at 0.472 and the activity change, negative = activation was 52.8% (inactive).

As to `COCCOC(=O)c1c(C)n(C)c2ccc(OC(=O)C3CC3)cc12`, the activation factor was found to be 1.07 and the activity change, negative = activation was -7.45% (inactive).

On to `O=C1CC(c2nc3ccccc3[nH]2)CN1c1ccccc1` (centres undefined), for which the activation factor is 0.951 and the activity change, negative = activation was 4.9% (inactive).

For the compound `CC(C)[C@H]1COCCS(=O)(=O)N1Cc1ccccc1-c1cccc2c1oc1ccccc12`, the activation factor was 0.927 and the activity change, negative = activation was 7.3% (inactive).

With `Cc1ccc(S(=O)(=O)N2CCC(C(=O)Nc3ccc(S(=O)(=O)N4CCCC4)cc3)CC2)cc1C`, the activation factor was determined as 2.22 and the activity change, negative = activation is -122% (active).

With `Clc1ccccc1CN(Cc1ccco1)Cc1nnnn1C1CCCC1`, the activation factor is 1.07 and the activity change, negative = activation is -7.45% (inactive).

As for `COc1ccccc1/C=C/CN1CCC(n2nccc2NC(=O)CCc2ccccc2)CC1`, the activation factor stood at 2.21 and the activity change, negative = activation was -121% (active).

For the compound `Cc1oc(-c2ccc(Cl)cc2)nc1CN1CCC(C(=O)NCc2cccs2)CC1`, the activation factor was 1.19 and the activity change, negative = activation was -19.5% (inactive).

For the compound `COc1ccc(NC(=O)N(C)C[C@H]2Oc3ccc(NC(=O)NC4CCCCC4)cc3C(=O)N([C@H](C)CO)C[C@@H]2C)cc1`, the activation factor is 1.61 and the activity change, negative = activation was -60.9% (inactive).

For the origin of these results see PubChem BioAssay AID434970 (Sanford-Burnham Center for Chemical Genomics, 2010).
